Test results taken from PubChem BioAssay (Tox21).
Records with an inconclusive call do not appear. Active and inactive are the calls of the source. Unless noted, calls follow the shape of the full dose curve.

Key:
[1] = Nuclear factor erythroid 2-related factor 2/antioxidant responsive element (Nrf2/ARE) small molecule agonists: qHTS cell viability counter screen in human keratinocytes (AID 1919968; active = well fitted curve in the direction sought with a large enough effect in the repeat runs; an effect the other way counts as inactive or inconclusive; also: nearly all actives have a fitted effect of over 55% in size; also: potency is read from the fitted curve at half-maximal effect)
Outline: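 After a 5 h attachment period, ARE-reporter keratinocytes were dosed with compounds in DMSO and then cultured 23 h at 37 C. Cell viability came from CellTiter-Fluor signal read after a further 1 h.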

[2] = Nuclear factor erythroid 2-related factor 2/antioxidant responsive element (Nrf2/ARE) small molecule agonists: luciferase reporter gene qHTS assay in human keratinocytes (AID 1919969); also: nearly all actives have a fitted effect of over 35% in size
[3] = target: Gonadotropin-releasing hormone receptor (Homo sapiens) (UniProt P30968); test: Human gonadotropin-releasing hormone receptor (GnRHR) small molecule agonists, calcium flux assay in GnRHR-HEK293 cells (AID 1920063); also: nearly all actives have a fitted effect of over 35% in size
Sequence of Gonadotropin-releasing hormone receptor (Homo sapiens) (P30968 whole entry, looked up): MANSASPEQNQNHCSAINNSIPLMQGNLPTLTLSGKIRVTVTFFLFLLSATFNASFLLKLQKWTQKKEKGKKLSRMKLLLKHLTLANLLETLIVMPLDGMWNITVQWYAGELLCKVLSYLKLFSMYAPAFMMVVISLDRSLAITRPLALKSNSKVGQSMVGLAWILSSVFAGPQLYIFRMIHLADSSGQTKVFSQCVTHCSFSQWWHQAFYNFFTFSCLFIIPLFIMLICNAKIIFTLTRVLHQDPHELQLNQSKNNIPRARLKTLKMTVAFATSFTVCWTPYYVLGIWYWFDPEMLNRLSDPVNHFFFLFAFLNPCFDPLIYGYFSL
Outline: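 We seeded human GnRHR-expressing HEK293 cells for 18 hours, loaded them with calcium dye for an hour at 37 C, added test compounds, and recorded fluorescence intensity kinetically for three minutes.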

[4] = target: KiSS-1 receptor (Homo sapiens) (UniProt Q969F8); test: Human kisspeptin (KISS1R) small molecule agonists, calcium flux assay in KISS1R-HEK293 cells (AID 1920064; active = well fitted curve in the direction sought with a large enough effect in the repeat runs; an effect the other way counts as inactive or inconclusive)
Sequence of KiSS-1 receptor (Homo sapiens) (Q969F8 whole entry, looked up): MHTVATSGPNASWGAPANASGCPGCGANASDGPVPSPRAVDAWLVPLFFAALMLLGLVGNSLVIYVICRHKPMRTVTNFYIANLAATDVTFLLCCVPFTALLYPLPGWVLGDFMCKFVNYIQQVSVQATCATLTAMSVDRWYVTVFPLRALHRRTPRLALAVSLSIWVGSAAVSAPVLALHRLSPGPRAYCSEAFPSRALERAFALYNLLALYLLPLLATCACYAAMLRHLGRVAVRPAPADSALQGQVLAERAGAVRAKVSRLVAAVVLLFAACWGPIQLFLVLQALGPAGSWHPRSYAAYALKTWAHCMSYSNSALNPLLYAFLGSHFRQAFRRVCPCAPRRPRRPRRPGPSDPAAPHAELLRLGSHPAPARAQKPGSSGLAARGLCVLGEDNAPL
Outline: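 Kinetic calcium assay, 1 s sampling over 3 min at Ex/Em 480/540, in HEK293 cells engineered with human KISS1R; compounds delivered in DMSO after 1 h dye loading.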

[5] = G protein-coupled receptor (GPCR) small molecule agonists, calcium flux assay: HEK293 wild type cell line counter screen (AID 1920065)
Outline: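 Calcium-sensitive dye, loaded 1 h at 37 C into cells cultured 18 h, reports compound-evoked calcium release as fluorescence (Ex/Em 480/540), measured over 3 min. Agonist mode; 15-point titrations, triplicate.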

[6] = p53 small molecule agonists, cell-based qHTS assay with human liver microsomes (AID 1963577)
Outline: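 p53RE-bla cells, 4,000/well, compound added after 5 h, with human liver microsomes 0.5 mg/mL and NADPH 0.5 mg/mL final; 16 h at 37 C, then LiveBLAzer 2 h RT, fluorescence.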

[7] = p53 small molecule agonists, cell-based qHTS assay with rat liver microsomes (AID 1963578)
Outline: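 p53RE-bla cells, 4,000/well, pre-incubated 5 h, then given compounds plus rat liver microsomes (0.5 mg/mL final) and NADPH (0.5 mg/mL final). Incubation 16 h at 37 C; beta-lactamase reporter read by LiveBLAzer fluorescence after 2 h at room temperature.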

[8] = p53 small molecule agonists, cell-based qHTS assay with human liver microsomes: qHTS cell viability counter screen (AID 1963579); also: nearly all actives have a fitted effect of over 45% in size
Outline: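 p53RE-bla cells, 4,000/well, dosed 5 hours after plating, with human liver microsomes (0.5 mg/mL final) plus NADPH (0.5 mg/mL final), 16 hours at 37 C. Viability read as CellTiter-Glo luminescence after 30 min at room temperature.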

[9] = p53 small molecule agonists, cell-based qHTS assay with rat liver microsomes: qHTS cell viability counter screen (AID 1963580); also: nearly all actives have a fitted effect of over 45% in size; also: potency is read from the fitted curve at half-maximal effect
Outline: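 HCT-116 p53RE-bla, 4,000 cells/well, 5 h pre-incubation; cpd + rat liver microsomes 0.5 mg/mL + NADPH 0.5 mg/mL (final); 16 h, 37 C; CellTiter-Glo, 30 min RT; luminescence.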

[10] = p53 small molecule agonists, cell-based qHTS assay: qHTS cell viability counter screen (AID 1963581); also: nearly all actives have a fitted effect of over 45% in size
Outline: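 Following 5 h attachment, HCT-116 p53RE-bla cells took up compound for 16 h at 37 C; the reporter was read with B/G FRET substrate (2 h RT), and viability then via CellTiter-Glo ATP luminescence.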

[11] = p53 small molecule agonists, cell-based qHTS assay (AID 1963582; active = well fitted activation curve with a large enough effect in the signal ratio in the repeat runs, not every such curve was filed as active; the % refers to the signal ratio)
Outline: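 In this cell-based concentration-response screen, a p53 response element drives beta-lactamase; cells received DMSO-borne compounds after 5 h culture and were incubated a further 16 h before FRET substrate development.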

[12] = target: 5-hydroxytryptamine receptor 2A (Homo sapiens) (UniProt P28223); test: 5-hydroxytryptamine receptor 2A (HTR2A) small molecule antagonists, cell-based qHTS assay (AID 1963586); also: nearly all actives have a fitted effect of over 45% in size; also: potency is read from the fitted curve at half-maximal effect
Sequence of 5-hydroxytryptamine receptor 2A (Homo sapiens) (P28223 whole entry, looked up): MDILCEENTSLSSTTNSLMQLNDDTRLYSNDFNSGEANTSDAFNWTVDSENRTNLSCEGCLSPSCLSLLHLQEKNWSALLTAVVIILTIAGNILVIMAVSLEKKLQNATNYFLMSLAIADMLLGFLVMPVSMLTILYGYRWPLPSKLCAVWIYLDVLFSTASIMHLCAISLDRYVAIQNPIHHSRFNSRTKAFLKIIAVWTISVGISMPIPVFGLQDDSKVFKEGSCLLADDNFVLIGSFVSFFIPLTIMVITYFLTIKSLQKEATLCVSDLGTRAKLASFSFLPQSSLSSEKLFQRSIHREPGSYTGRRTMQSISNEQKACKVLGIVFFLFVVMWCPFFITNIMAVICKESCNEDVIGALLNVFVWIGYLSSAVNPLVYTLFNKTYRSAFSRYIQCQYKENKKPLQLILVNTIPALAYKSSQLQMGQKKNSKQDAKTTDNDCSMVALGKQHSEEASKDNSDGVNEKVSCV
Outline: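 Antagonist-mode intracellular calcium assay: DOI (4 nM) added after 5 min compound pre-incubation at room temperature to dye-loaded HTR2A-CHO cells. Fluorescence followed for 3 min, sampled every second.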

[13] = target: 5-hydroxytryptamine receptor 2A (Homo sapiens) (UniProt P28223); test: 5-hydroxytryptamine receptor 2A (HTR2A) small molecule agonists, cell-based qHTS assay (AID 1963587); also: nearly all actives have a fitted effect of over 30% in size; also: potency is read from the fitted curve at half-maximal effect
Outline: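 Kinetic calcium-flux fluorescence (2 min, 1 sec intervals) after compound addition in agonist mode. HTR2A-CHO cells were cultured 18 h, then dye-loaded 1 h at 37 C.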

[14] = target: Muscarinic acetylcholine receptor M1 (Homo sapiens) (UniProt P11229); test: Cholinergic receptor muscarinic 1 (CHRM1) small molecule antagonists, cell-based qHTS assay (AID 1963588); also: nearly all actives have a fitted effect of over 40% in size
Sequence of Muscarinic acetylcholine receptor M1 (Homo sapiens) (P11229 whole entry, looked up): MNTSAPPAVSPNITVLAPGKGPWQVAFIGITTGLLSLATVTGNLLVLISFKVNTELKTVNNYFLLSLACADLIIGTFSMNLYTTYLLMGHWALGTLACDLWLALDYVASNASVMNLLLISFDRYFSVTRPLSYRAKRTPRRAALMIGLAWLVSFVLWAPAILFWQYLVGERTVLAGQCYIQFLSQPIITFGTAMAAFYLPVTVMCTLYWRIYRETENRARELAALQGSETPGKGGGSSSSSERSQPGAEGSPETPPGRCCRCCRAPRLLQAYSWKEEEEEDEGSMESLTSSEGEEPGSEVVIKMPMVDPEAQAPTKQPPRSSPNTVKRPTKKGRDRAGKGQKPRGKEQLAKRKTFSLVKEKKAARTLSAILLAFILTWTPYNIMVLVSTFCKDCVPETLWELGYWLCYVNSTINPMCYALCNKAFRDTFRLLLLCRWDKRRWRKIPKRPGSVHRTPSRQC
Outline: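 CHRM1-CHO calcium-flux assay, antagonist mode. Cells were seeded 18 h, dye-loaded 1 h at 37 C and given compound for 5 min at RT, then acetylcholine was added at 50nM. FDSS fluorescence was read 3 min; 15 concentrations, three runs.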

[15] = cAMP Responsive Elements (CRE) small molecule agonists, cell-based qHTS assay (AID 1963590)
Outline: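 A CRE-responsive beta-lactamase reporter in HEK 293T cells was used. Treatment ran 3 h at 37 C; detection used LiveBLAzer B/G FRET substrate for 2 h at room temperature.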

[16] = cAMP Responsive Elements (CRE) small molecule antagonists, cell-based qHTS assay (AID 1963591; active = well fitted inhibition curve with a large enough effect in the signal ratio in the repeat runs, not every such curve was filed as active; the % refers to the signal ratio)
Outline: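 HEK293T cells carrying a CRE-driven beta-lactamase reporter receive compound and NKH477 (0.25 uM final) for 3 h. Fluorescence from LiveBLAzer B/G FRET substrate is read after 2 h at room temperature.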

[17] = target: Beta-2 adrenergic receptor (Homo sapiens) (UniProt P07550); test: Adrenergic beta2 receptor (ADRB2) small molecule antagonists, cell-based qHTS assay (AID 1963592); also: series mostly up to about 92 µM; nearly all actives have a fitted effect of over 50% in size
Sequence of Beta-2 adrenergic receptor (Homo sapiens) (P07550 whole entry, looked up): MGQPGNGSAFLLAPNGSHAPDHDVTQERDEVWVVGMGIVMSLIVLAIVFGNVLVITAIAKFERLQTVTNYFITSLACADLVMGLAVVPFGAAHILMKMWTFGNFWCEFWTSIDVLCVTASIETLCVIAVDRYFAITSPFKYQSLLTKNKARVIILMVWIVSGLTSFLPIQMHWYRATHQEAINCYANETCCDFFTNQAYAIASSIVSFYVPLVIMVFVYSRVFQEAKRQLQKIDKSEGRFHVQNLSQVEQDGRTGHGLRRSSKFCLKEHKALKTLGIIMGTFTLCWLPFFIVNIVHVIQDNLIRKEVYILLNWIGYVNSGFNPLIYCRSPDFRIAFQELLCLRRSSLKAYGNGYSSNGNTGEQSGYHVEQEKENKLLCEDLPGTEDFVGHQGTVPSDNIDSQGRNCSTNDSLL
Outline: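 Cells (CHO, stable ADRB2 overexpression) incubated 18-20hr at 37C; compounds added from DMSO; agonist mix (1nM isoproterenol, 100uM IBMX, 25uM Ro-20-1724) added; 0.5hr RT; d2-cAMP and anti-cAMP-cryptate added; 1hr RT; 665/615 nm read.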

[18] = target: D(2) dopamine receptor (Homo sapiens) (UniProt P14416); test: Dopamine D2 receptor (DRD2) small molecule agonists, cell-based qHTS assay (AID 1963594); also: nearly all actives have a fitted effect of over 35% in size
Sequence of D(2) dopamine receptor (Homo sapiens) (P14416 whole entry, looked up): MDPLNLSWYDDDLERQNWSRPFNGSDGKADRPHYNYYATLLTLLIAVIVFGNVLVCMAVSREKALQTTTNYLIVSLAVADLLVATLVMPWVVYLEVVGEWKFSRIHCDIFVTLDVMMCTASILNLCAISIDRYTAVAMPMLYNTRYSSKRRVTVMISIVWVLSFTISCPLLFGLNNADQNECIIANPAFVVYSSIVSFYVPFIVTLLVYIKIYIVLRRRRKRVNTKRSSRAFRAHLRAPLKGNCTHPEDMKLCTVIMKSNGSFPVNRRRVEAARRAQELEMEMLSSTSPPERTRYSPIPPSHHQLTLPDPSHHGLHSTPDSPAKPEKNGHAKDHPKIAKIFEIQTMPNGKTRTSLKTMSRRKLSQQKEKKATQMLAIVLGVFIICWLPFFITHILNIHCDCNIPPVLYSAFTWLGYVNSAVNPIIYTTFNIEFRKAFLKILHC
Outline: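 cAMP accumulation in DRD2-HEK293 cells measured by HTRF after 1 h detection; compounds added 10 min before NKH477 (200nM […]) forskolin-analogue stimulation, 30 min at room temperature, with Ro20-1724 present at 0.1 mM final.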

[19] = target: D(2) dopamine receptor (Homo sapiens) (UniProt P14416); test: Dopamine D2 receptor (DRD2) small molecule antagonists, cell-based qHTS assay (AID 1963595; active = well fitted inhibition curve with a large enough effect in the signal ratio in the repeat runs, with a control signal flat; the % refers to the signal ratio)
Outline: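 Readout: HTRF cAMP, cAMP-d2 competing with cellular cAMP for anti-cAMP cryptate, read after 1 h. Cells: DRD2-HEK293. Conditions: 0.1 mM Ro20-1724, 12 nM quinpirole, 200 nM NKH477, 30 min RT.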

[20] = target: Muscarinic acetylcholine receptor M1 (Homo sapiens) (UniProt P11229); test: Cholinergic receptor muscarinic 1 (CHRM1) small molecule agonists, cell-based qHTS assay (AID 1963589); also: nearly all actives have a fitted effect of over 35% in size
Outline: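 Measures agonist-induced intracellular calcium rise. Stable human CHRM1 CHO line, 1 h dye load at 37 C, compounds from DMSO, kinetic fluorescence read.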
% is scaled to controls: 0 for no effect and ±100 for the full control effect.

CC(NN)c1ccccc1 (stereo unspecified)
inactive: activity change, negative = cytotoxicity [1] -0.107% [at 19 µM] | activity, positive = activation [2] -1.07% [at 19 µM] | activity change [3] -0.677% [at 11.8 µM, stronger effect = higher value] | activation [4] -0.175% [at 15.8 µM] | activation [5] -1.16% [at 11.8 µM] | activation [6] -2.41% [at 13.5 µM] | activation [7] -0.8% [at 13.6 µM] | activity change, negative = cytotoxicity [8] -4.08% [at 13.5 µM] | activity change, negative = cytotoxicity [9] 2.75% [at 13.5 µM] | activity change, negative = cytotoxicity [10] 23.1% [at 13.5 µM] | activation [11] -1.5% [at 13.5 µM] | activity, negative = inhibition [12] 14.8% [at 12.7 µM] | activation [13] 1.19% [at 15.9 µM] | activity, negative = inhibition [14] 10.3% [at 12.6 µM] | activation [15] -0.272% [at 19 µM] | activity change, negative = inhibition [16] -6.39% [at 18.9 µM] | activity change, negative = inhibition [17] 10.7% [at 19 µM] | activation [18] 12.1% [at 19 µM] | activity change, negative = inhibition [19] 4.23% [at 18.9 µM]

CC1(C)C(=O)C(C)(C)C1=O
inactive: Potency [1] | Potency [2] | Potency [3] | outcome [4] | outcome [5] | Potency [6] | Potency [7] | Potency [8] | Potency [9] | Potency [10] | Potency [11] | Potency [12] | Potency [13] | Potency [14] | Potency [16] | Potency [17] | Potency [18] | Potency [19]

CC(N)CCCC(C)(C)O (stereo unspecified)
inactive: Potency [1] | Potency [2] | Potency [3] | outcome [4] | outcome [5] | Potency [6] | Potency [7] | Potency [8] | Potency [9] | Potency [10] | Potency [11] | Potency [12] | Potency [13] | Potency [14] | Potency [15] | Potency [16] | Potency [17] | Potency [18] | Potency [19]

CCCCOC(=O)[C@@H](C)Oc1ccc(Oc2ccc(C(F)(F)F)cn2)cc1
inactive: Potency [1] | Potency [2] | Potency [3] | outcome [4] | outcome [5] | Potency [6] | Potency [7] | Potency [8] | Potency [9] | Potency [10] | Potency [11] | Potency [12] | Potency [13] | Potency [14] | Potency [16] | Potency [17] | Potency [18] | Potency [19]

NC(=O)CC[C@@H](N)C(=O)O
inactive: Potency [1] | Potency [2] | Potency [3] | outcome [4] | outcome [5] | Potency [6] | Potency [7] | Potency [8] | Potency [9] | Potency [10] | Potency [11] | Potency [12] | Potency [13] | Potency [14] | Potency [16] | Potency [17] | Potency [18] | Potency [19]

CN(C)CCCCl
inactive: Potency [1] | Potency [2] | Potency [3] | outcome [4] | outcome [5] | Potency [6] | Potency [7] | Potency [8] | Potency [9] | Potency [10] | Potency [11] | Potency [12] | Potency [13] | Potency [14] | Potency [15] | Potency [16] | Potency [17] | Potency [18] | Potency [19]

CCCn1cnc2c1c(=O)n(CCCCC(C)=O)c(=O)n2C
inactive: Potency [1] | Potency [2] | Potency [3] | outcome [4] | outcome [5] | Potency [6] | Potency [7] | Potency [8] | Potency [9] | Potency [10] | Potency [11] | Potency [12] | Potency [13] | Potency [14] | Potency [20] | Potency [18] | Potency [19]

Oc1ccc2c(c1)CCC2
inactive: Potency [1] | Potency [2] | Potency [3] | outcome [4] | outcome [5] | Potency [6] | Potency [7] | Potency [8] | Potency [9] | Potency [10] | Potency [11] | Potency [12] | Potency [13] | Potency [14] | Potency [15] | Potency [16] | Potency [17] | Potency [18] | Potency [19]

C[C@H](O)C(=O)Nc1c(I)c(C(=O)NC(CO)CO)c(I)c(C(=O)NC(CO)CO)c1I
inactive: Potency [1] | Potency [2] | Potency [3] | outcome [4] | outcome [5] | Potency [6] | Potency [7] | Potency [8] | Potency [9] | Potency [10] | Potency [11] | Potency [12] | Potency [13] | Potency [14] | Potency [15] | Potency [16] | Potency [17] | Potency [18] | Potency [19]

O=C(C1CCCCC1)N1CC(=O)N2CCCc3ccccc3C2C1 (stereo unspecified)
inactive: Potency [1] | Potency [2] | Potency [3] | outcome [4] | outcome [5] | Potency [6] | Potency [7] | Potency [8] | Potency [9] | Potency [10] | Potency [11] | Potency [12] | Potency [13] | Potency [14] | Potency [20] | Potency [17] | Potency [18] | Potency [19]

CCCCCCCCCCOCC(O)CN (stereo unspecified)
active: Potency [1] 37.6 µM | Potency [12] 18.3 µM | Potency [13] 9.52 µM
inactive: Potency [2] | Potency [3] | outcome [4] | outcome [5] | Potency [6] | Potency [7] | Potency [8] | Potency [9] | Potency [10] | Potency [11] | Potency [14] | Potency [20] | Potency [18] | Potency [19]

C1=CCC(c2ccccc2)CC1 (stereo unspecified)
inactive: Potency [1] | Potency [2] | Potency [3] | outcome [4] | outcome [5] | Potency [6] | Potency [7] | Potency [8] | Potency [9] | Potency [10] | Potency [11] | Potency [12] | Potency [13] | Potency [14] | Potency [15] | Potency [16] | Potency [17] | Potency [18] | Potency [19]

COc1ccc(-c2coc3cc(O)ccc3c2=O)cc1
inactive: Potency [1] | Potency [2] | Potency [3] | outcome [4] | outcome [5] | Potency [6] | Potency [7] | Potency [8] | Potency [9] | Potency [10] | Potency [11] | Potency [12] | Potency [13] | Potency [14] | Potency [20] | Potency [17] | Potency [18] | Potency [19]

CCCCOCC
active: Potency [9] 1.62 µM
inactive: Potency [1] | Potency [2] | Potency [3] | outcome [4] | outcome [5] | Potency [6] | Potency [7] | Potency [8] | Potency [10] | Potency [11] | Potency [12] | Potency [13] | Potency [14] | Potency [16] | Potency [17] | Potency [18] | Potency [19]
